Reference: paper PMC5540273 (PLoS ONE, 2017)

What was measured:
Details in all cases: concentration: 1 μM, replicates: in singlicate; n = 1
[1] = tested on: ADCK4
[2] = tested on: AKT1
[3] = tested on: AKT2
[4] = tested on: AKT3
[5] = tested on: ALK
[6] = tested on: T1, AMPK-alpha1
T1 construct: gene PRKAA1

[7] = tested on: T2, AMPK-alpha2
T2 construct: gene PRKAA2

[8] = tested on: ANKK1
[9] = tested on: T3, ARK5
T3 construct: gene NUAK1

[10] = tested on: T4, ASK1
T4 construct: gene MAP3K5

[11] = tested on: T5, ASK2
T5 construct: gene MAP3K6

[12] = tested on: AURKA
[13] = tested on: AURKB
[14] = tested on: AURKC
[15] = tested on: AXL
[16] = tested on: T6, BIKE
T6 construct: gene BMP2K

[17] = tested on: BLK
[18] = tested on: BMPR1A
[19] = tested on: BMPR1B
[20] = tested on: BMPR2
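Note: KINOMEscan kinase panel screen.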

SMILES	%Inh [1]	%Inh [2]	%Inh [3]	%Inh [4]	%Inh [5]	%Inh [6]	%Inh [7]	%Inh [8]	%Inh [9]	%Inh [10]	%Inh [11]	%Inh [12]	%Inh [13]	%Inh [14]	%Inh [15]	%Inh [16]	%Inh [17]	%Inh [18]	%Inh [19]	%Inh [20]
FC(F)(F)c1ccc(/C=C/c2cncnc2Nc2ccc3[nH]c(Cc4ccccc4)nc3c2)cc1 [GW709199]	0%	0%	0%	0%	23%	0%	3%	0%	6%	0%	0%	0%	5%	0%	0%	0%	3%	4%	0%	0%
Nc1n[nH]c2cnc(-c3ccccc3)cc12 [SB-642124]	24%	0%	8%	0%	30%	0%	30%	23%	0%	6%	0%	4%	32%	100%	0%	99.4%	0%	0%	53%	33%
Cc1ccc(C(=O)N2CC[C@@H](O)C2)cc1-n1c(C)cc(OCc2ccc(F)cc2F)c(Br)c1=O	66%	0%	0%	0%	0%	2%	0%	0%	0%	0%	0%	0%	0%	0%	0%	0%	70%	0%	54%	0%
COc1cccc(C2=C(Nc3ccc(Cl)c(C(=O)O)c3)C(=O)NC2=O)c1 [SB-390769]	22%	0%	0%	0%	36%	6%	2%	99.4%	24%	12%	100%	0%	39%	23%	3%	16%	10%	0%	0%	100%
O=C(Nc1cccc(-c2nn3ccccc3c2-c2ccnc(Nc3cccc(F)c3)n2)c1)c1c(F)ccc(F)c1Cl [GSK357952]	0%	0%	9%	0%	0%	20%	21%	2%	0%	1%	6%	0%	7%	66%	19%	25%	97.2%	0%	0%	0%
O=C(Nc1n[nH]c2nc(-c3ccc(O)cc3)ccc12)C1CC1 [SB-710363]	0%	0%	0%	61%	0%	0%	0%	0%	0%	18%	12%	11%	47%	0%	37%	32%	12%	8%	34%	16%
COc1cc(Nc2ncc3c(C)nc(-c4cc5ccccc5[nH]4)n3n2)cc(OC)c1OC [GW869516]	3%	8%	0%	0%	0%	89%	61%	0%	0%	0%	0%	0%	1%	26%	26%	9%	60%	22%	0%	0%
Nc1ncnc2c1nc(-c1ccccc1)n2-c1ccccc1 [SKF-97293]	0%	2%	3%	16%	52%	23%	31%	29%	0%	0%	29%	24%	47%	0%	14%	4%	0%	8%	17%	46%
CN1CCN(Cc2cccc(-c3ccc4c(Nc5ccc(Oc6ccccc6)cc5)ccnc4c3)c2)CC1 [GW578342]	9%	0%	11%	0%	23%	8%	0%	6%	0%	0%	0%	6%	0%	9%	17%	1%	94.8%	0%	0%	8%
